Rows were chosen to be rich in hits. Some 8.1% of all compounds tested hit in one or more screens of this group.
RORgamma inh = qHTS for inhibitors of ROR gamma transcriptional activity. Nuclear receptor ROR-gamma (Mus musculus), P51450. Drosophila S2 Gal4-RORgamma UAS-luciferase reporter, 20 h. Potency, µM (titrated, usually from 53.6 µM), usual class: inhibitors. 5.4% of 310,000 active. AID 2551, 2010; note: nearly all actives have a fitted effect of over 60% in size
Target sequence (P51450 whole entry, looked up, the tested form may be a part): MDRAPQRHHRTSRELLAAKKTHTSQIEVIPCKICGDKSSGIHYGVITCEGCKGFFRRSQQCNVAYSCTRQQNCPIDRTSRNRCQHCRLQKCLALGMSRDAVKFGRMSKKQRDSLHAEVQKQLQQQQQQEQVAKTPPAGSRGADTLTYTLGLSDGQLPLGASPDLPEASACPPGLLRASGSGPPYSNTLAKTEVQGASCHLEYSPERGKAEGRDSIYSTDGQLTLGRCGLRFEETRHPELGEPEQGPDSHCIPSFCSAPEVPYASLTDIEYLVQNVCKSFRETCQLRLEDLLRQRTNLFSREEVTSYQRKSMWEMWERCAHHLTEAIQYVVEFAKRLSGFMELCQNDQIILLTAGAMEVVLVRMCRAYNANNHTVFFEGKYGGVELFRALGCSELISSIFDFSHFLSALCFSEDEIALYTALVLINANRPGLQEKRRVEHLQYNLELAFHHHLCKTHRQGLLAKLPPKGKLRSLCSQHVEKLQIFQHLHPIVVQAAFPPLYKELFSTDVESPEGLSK
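Read-out: Photinus luciferase luminescence; inhibitors lower reporter signal. Insect Schneider cells with Gal4-ROR gamma fusion under metallothionein promoter, UAS reporter; 700 uM final copper sulfate induction, 20 hr, ambient temperature.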
Epigenetic derep = Quantitative High-Throughput Screen for Regulators of Epigenetic Control | AID 1865, 2009 | Potency, µM (highest dose often 53.9 µM), usual class: activators | murine LDR cells, GFP reporter derepression, 30 h | 0.2% of 280,000 active; note: nearly all actives have a fitted effect of over 60% in size
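Murine LDR cells carrying a silenced, genomically integrated CMV-driven GFP reporter were exposed to compound for 30 hours at 37 C. After PBS washes, GFP-positive cells (20–120 um objects) were counted by laser-scanning microplate cytometry.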
VP16 counter = VP16 counterscreen qHTS for inhibitors of ROR gamma transcriptional activity | 3.5% of 310,000 active | Drosophila S2 Gal4-VP16 UAS-luciferase, luminescence, 20 h | Potency, µM (doses to about 53.6 µM), actives largely listed as inhibitors;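 note: Gal4-VP16 expression switched on by copper sulfate through the metallothionein promoter; nearly all actives have a fitted effect of over 50% in size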
PINK1 modulator = A Quantitative High throughput Screen to Identify Chemical Modulators of PINK1 Expression | AID 624263, 2012 | PINK1 immunofluorescence, high-content cytometry, 24 h | 0.2% of 410,000 active | Potency, µM (titrated, usually from 76.6 µM), hits mostly activators; active = well fitted activation curve with a large enough effect; inconclusive = small, poorly fitted or top-dose-only effect; cell line not stated here; note: nearly all actives have a fitted effect of over 65% in size
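Stable cell line, 250 cells/well, 12 h attachment; compounds pinned at 5 concentrations, 24 h; CCCP control. Fixed with nuclear dye, primary antibodies 12 h at 10 degrees C, secondary plus cell stain; laser-scanning cytometer read.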
Sfp PPTase inh = qHTS Assay for Inhibitors of Bacillus subtilis Sfp phosphopantetheinyl transferase (PPTase). Potency, µM, actives largely listed as inhibitors. 4'-phosphopantetheinyl transferase ffp (Bacillus subtilis), Q9F4F7. 3.5% of 310,000 active. Biochemical Sfp PPTase activity, qHTS;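 note: the enzyme is Sfp with the accession as filed and its product quenches rhodamine fluorescence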
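Sfp 15 nM + cpd, 15 min RT; start w/ rhodamine-CoA 5 uM, BHQ-2-YbbR 12.5 uM (final); 50 mM Hepes pH 7.6, 10 mM MgCl2, 0.01% NP-40, 0.01% BSA; read 525/598 nm at 0 and 30 min.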
ClpP mod = qHTS Assay for Activators of ClpP | ATP-dependent Clp protease proteolytic subunit (Bacillus subtilis (strain 168)), P80244 | purified B. subtilis ClpP, FRET peptide cleavage, 20 min | Potency, µM (highest dose often 57.5 µM) | 1.9% of 340,000 active | AID 651965, 2013; active = well fitted falling curve with a large enough effect; inconclusive = small, poorly fitted or top-dose-only effect; inactive = no such curve, though single readings can be large or run the other way; note: the source files actives as falling curves though it sought activators and does not explain the sign; nearly all actives have a fitted effect of over 65% in size
Target sequence (P80244 whole entry, looked up): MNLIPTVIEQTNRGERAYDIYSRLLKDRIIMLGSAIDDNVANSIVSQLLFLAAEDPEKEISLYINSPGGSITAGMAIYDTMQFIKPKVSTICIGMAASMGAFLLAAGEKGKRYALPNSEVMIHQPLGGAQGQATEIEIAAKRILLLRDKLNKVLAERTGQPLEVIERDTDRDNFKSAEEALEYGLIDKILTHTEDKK
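FRET quenching reversal measured ClpP activation: 10 microg/mL B. subtilis ClpP at pH 8 with the FRET-FV decapeptide, read at 430 nm after 320 nm excitation. The 20-min minus 0-min signal was scaled between DMSO/no-enzyme wells and ADEP (5.8 microM final).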
A number is an active result; . = inactive; ? = inconclusive; / = no result given; [ ] = remark or other dose. Unless noted, calls come from the whole dose curve; as a rule, active = well fitted curve in the direction sought with a large enough effect; inconclusive = small, poorly fitted or top-dose-only effect, or another doubt; inactive = no such curve, though single readings can be large; an effect the other way counts as inactive or inconclusive.

SMILES	RORgamma inh	Epigenetic derep	VP16 counter	PINK1 modulator	Sfp PPTase inh	ClpP mod
CC1C/C(=N/N=C2/NC(=O)CS2)CC(C)(C)C1 (stereo not drawn)	2.2µM	.	5µM	.	.	.
CCC1(c2ccc(Cl)cc2)NC(=S)N(c2ccc(C)c(C)c2)N1 (stereo not drawn)	?	.	.	.	.	.
COC(=O)C1=C(C)NC(=O)NC1c1ccsc1 (stereo not drawn)	.	.	.	.	.	.
COc1ccc(C(=O)CN2CCN(S(=O)(=O)c3cccc([N+](=O)[O-])c3)CC2)cc1OC	.	.	.	.	35.5µM	.
O=S(=O)(Cc1cc(NCc2ccccc2)nc(-c2ccccn2)n1)c1ccccc1	4.5µM	.	?	.	.	/
O=C(CSc1ncnc2scc(-c3ccccc3)c12)N1CCN(Cc2ccc3c(c2)OCO3)CC1	22µM	.	?	.	.	.
C[C@@]12C(=O)OC(=O)[C@]1(C)[C@H]1CC[C@@H]2O1	.[2.98 µM]	?	5µM	/	.	/
CC(=O)c1cc(-c2ccccc2)n(CCC(=O)Nc2nc3c(C)cccc3s2)c1C	/	.	/	.	/	.
Nc1ccc(/C=C/c2ccnc3ccccc23)cc1[N+](=O)[O-]	/	/	/	.	/	.
CN(N=O)c1ccc(/C=C/c2ccccc2)cc1	/	/	/	.	/	.
Cc1nc(-c2ccc(O)c(O)c2)cs1	.	.	?	.	56.2µM	.
Cc1cnc(NC(=O)c2ccc(OCC3CCCO3)cc2)s1 (stereo not drawn)	7.9µM	.	?	.	.	/
CCC(c1nnnn1Cc1ccco1)N(Cc1cc2cc(C)cc(C)c2[nH]c1=O)CC1CCCO1 (stereo not drawn)	.	.	.	.	22µM	?
Cn1cnc(S(=O)(=O)N2CCCC(C(=O)Nc3ccc(OC(F)(F)F)cc3)C2)c1 (stereo not drawn)	/	.	/	.	/	.
COc1ccccc1N1CCN(C(c2ccc(F)cc2)c2nnnn2C(C)C)CC1 (stereo not drawn)	.	.	.	.	.	18µM
COc1ccc(C(=O)Nn2c(SCC(=O)NCC3CCCO3)nc3ccccc3c2=O)cc1 (stereo not drawn)	7.08µM	.	?	.	.	?
CCOc1ccc2c(c1)c(=O)c(S(=O)(=O)c1ccc(CC)cc1)cn2Cc1cccc(Cl)c1	/	.	/	.	/	.
O=C1c2ccccc2C(=O)c2c([N+](=O)[O-])ccc(O)c21	.	.	.	.	.	/
Cc1ccc(S(=O)(=O)/N=C2\C=C(NS(=O)(=O)c3ccccc3)C(=O)c3ccccc32)cc1	/	/	/	.	/	/
CCCCC[C@H](O)/C=C/C=C\C/C=C\C=C\[C@@H](O)CCCC(=O)O	.	.	.	/	.	/
CCCN1CCN(CCCNC(=O)Cn2c(-c3cccs3)cc3ccccc32)CC1	/	.	/	.	/	35µM
COC(=O)[C@H](COC(C)(C)C)NC(=O)O[C@@H]1C(=O)c2ccc(OC)cc2O[C@H]1c1cccc(C(F)(F)F)c1	.	.	.	/	.	/
O=C(CSc1ccc([N+](=O)[O-])cc1)Nc1cccc(S(=O)(=O)Nc2ccccc2F)c1	.	.	.	.	45µM	/
CCCOc1ccc(C(=O)c2nc3c(n2O)CCCCC3)cc1	.	.	20µM	.	.	.
COc1ccccc1-c1ccnc(-n2ncc(C(=O)NCc3ccncc3)c2C)n1	/	/	/	.	/	/
SMILES	RORgamma inh	Epigenetic derep	VP16 counter	PINK1 modulator	Sfp PPTase inh	ClpP mod
COc1cc(/C=C/[N+](=O)[O-])ccc1OCc1cccc(C(=O)O)c1	7.1µM	.	.[10 µM]	.	14µM	/
COCCNc1nc2cc(-c3ccc(F)cc3)sc2c(=O)n1C	/	/	/	.	/	?
COc1ccc(O)c(N)c1	.	.	.	/	56µM	/
COc1cc(-n2c(-c3ccccc3)n[nH]c2=S)c(OC)cc1Cl	5µM	.	.	.	?	.
O=C(C[n+]1c2ccccc2cc2ccccc21)c1ccc(F)cc1	/	/	/	.	/	.
CCCCCC(=O)Nc1c(-c2ccc(OC)cc2)c(=O)c2ccccc2n1C	.	.	.	.	.	25µM
Nc1nc(-c2ccc(-c3ccccc3)cc2)cs1	?	.	22µM	.	.	/
CCN(Cc1ccccc1)S(=O)(=O)c1cc(Br)cc2c1N(C(=O)C1CC1)CC2	/	.	/	.	/	.
Cc1cccc(C)c1NC(=O)CN(C)C(=O)c1cc(S(=O)(=O)N(C)C)ccc1N1CCCC1	/	/	/	.	/	.
Cc1ccc(C(=O)n2c(=S)nc3ccccn32)cc1	1.6µM	.	?	/	?	/
CCn1nc(C)c(Oc2ccccc2O)c1C	.	.	.	.	.	.
Cn1c(=O)[nH]c(=O)c2c1nc(Br)n2C/C=N/NC(N)=S	?	.	.	/	56µM	/
Cc1ccc(O)c(-c2cc(-c3ccccc3F)[nH]n2)c1	?	.	?	.	.	.
CC(=O)OC1CC2C(C)(C)C(=O)C=C[C@]2(C)C2CC[C@@]3(C)C(c4ccoc4)OC(=O)C4O[C@@]43[C@]12C (stereo partly drawn)	.	.	.	/	.	/
Cc1cc(C(F)(F)F)n2nc(C)c(-c3ccc(Cl)cc3)c2n1	.	.	.	.	.	.
CSc1ccccc1OCc1cc(C(=O)N2CCc3c(Cl)cccc3C2)no1	13µM	/	?	.	.	/
O=C(Cc1ccccc1)Nc1ccc2oc(-c3ccncc3)nc2c1	.	.	.	.	.	?
CCOc1ccccc1NC(=S)N1CCN(c2ccccc2F)CC1	?	/	14µM	.	.	/
CC1CCN(C(=S)Nc2ccc(F)cc2)CC1	?	.	?	.	.	.
Cc1occc1-c1n[nH]c(=S)n1CC(C)C	.	.	.	.	.	.
N#Cc1c(NC(=O)c2ccncc2)sc2c1CCC2	.	.	.[0.365 µM]	.	?	.
Cc1cc(C)c(C#N)c(Sc2ccccc2N)n1	.	.	.	.	.	/
Fc1ccccc1-n1c(-c2ccc3ccccc3n2)n[nH]c1=S	1.41µM	.	?	.	.	/
O=c1c2cccnc2[nH]c(=S)n1CCC1=CCCCC1	0.891µM	.	1.58µM	.	.	.
COc1ccc(CC(=O)N(Cc2cc3cc(OC)ccc3[nH]c2=O)C(C)C)cc1	.	.	.	.	.	31.6µM
SMILES	RORgamma inh	Epigenetic derep	VP16 counter	PINK1 modulator	Sfp PPTase inh	ClpP mod
COc1ccc(NC(=O)CSc2nc(-c3ccc(F)cc3)c3cccc(C)c3n2)cc1	/	.	/	.	/	.
COC(=O)c1sc2ncccc2c1OCc1ccc(Cl)cc1	.	.	.	.	.	35µM
CCOC(=O)CSC1=C(C#N)C(c2ccccc2F)C(C(C)=O)=C(C)N1 (stereo not drawn)	.	.	.	.	63µM	.
COc1ccc(-c2c3c(=O)n(C)c(=O)n(C)c3cn2-c2ccc(O)cc2)cc1	.	.	?	.	.	/
CC1(C)Cc2c(c(N3CCOCC3)nc3sc(-c4ccc(C(=O)O)o4)c(N)c23)CO1	?	.	.	.	45µM	?
Cc1sc2nc(CN3CCOCC3)[nH]c(=S)c2c1C	.	?	.	.	8.9µM	.
Cc1cc(C)cc(OCc2cc(=O)n3cc(C)sc3n2)c1	/	.	/	.	/	.
COc1ccc(CNC(=S)Nc2ccc(F)c(Cl)c2)cc1	7.08µM	.	?	.	.	/

Screening results from PubChem.
